Inconclusive results are not listed. Calls of active or inactive are those of the source. Rule for the calls: active = hit-call score of the fitted dose curve at least 0.9, where 1 is the maximum; inconclusive = response in the unintended direction; inactive = score below 0.9.

The test can be described thus: TOX21_p53_BLA_p2_viability: Viability Assessment in the Tox21 HCT-116 p53 Agonism Beta-lactamase Assay, Phase 2 (AID 2283591).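 Note: compound exposure lasted 16 h at 37 °C; actives lower the ATP signal meaning cytotoxicity.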 An excerpt: TOX21_p53_BLA_p2 is a cell-based, single-readout assay that uses HCT116, a human intestinal cell line, […] in a 1536-well plate.TOX21_p53_BLA_p2_viability is an assay readout measuring cellular ATP content and detected with CellTiter-Glo Luciferase-coupled ATP quantitation.TOX21_p53_BLA_p2_viability used a type of viability reporter where loss-of-signal activity can be used to understand changes in the cell viability. Furthermore, this assay endpoint can be referred to as a secondary readout, because this assay has produced multiple assay endpoints where this one serves a viability function. To generalize the intended target to other relatable targets, this assay endpoint is annotated to the cell cycle intended target family, where the subfamily is cytotoxicity.
Thawing Method: Place 14 mL of pre-warmed thaw medium into a 15 mL of conical tub. Remove the vial of cells to be thawed from liquid nitrogen and thaw rapidly by placing at 37C in a water bath with gentle agitation for 1-2 minutes. Decontaminate the vial by wiping with 70% ethanol before opening in a biological safety cabinet. Transfer the vial contents drop-wise into 14 mL of thaw medium in a sterile 15-mL conical tub. Centrifuge cells at 900 rpm for 4 minutes and resuspend in thaw medium. Transfer contents to the T75 tissue culture flask containing Thaw Medium and place flask in a humidified 37C/5% CO2 incubator. Switch to growth medium at first passage.Propagation Method: Aspirate medium, rinse once in DPBS, add 0.25% Trypsin/EDTA and swirl to coat the cell evenly. Add an equal volume of Growth Medium to inactivate Trypsin after 2-3 minutes incubation at 37C. Centrifuge cells at 900 rpm for 4 minutes and resuspend in growth medium. Cell should be passage or fed at least twice a week.Assay Protocol: Harvest cells from culture in growth medium and resuspend in assay medium. 2.2 Dispense 4000 cells/5 uL/well into 1536-well black/clear bottom plates using a Multidrop dispenser. After the cells were incubated at 37C for 5 hours, 23 nL of compounds dissolved in DMSO were transferred to the assay plate by a PinTool resulting in a 217-fold dilution. Incubate the plates for 16 hours at 37C, 5% CO2. Add 1 uL of 6X LiveBLAzer FRET B/G (CCF4-AM) Substrate Mixture to each well using a BioRAPTR dispenser and incubate the plates at room temperature for 2 hours. Measure fluorescence intensity at 460 and 530 nm emission and 405 nm excitation by an Envision detector. Data is expressed as the ratio of 460nm/530nm emissions. Add 4 uL of Cell-titer Glo to each well using BioRAPTR and incubate the plates at room temperature for […]. For cell viability readout that measures cytotoxicity, 4 ul/well of CellTiter-Glo reagent was added into the assay plates using a Flying Reagent Dispenser. After 30 min incubation at room temperature, the luminescence intensity in the plates was measured using a ViewLux plate reader.
With `CO/C=C(/C(=O)OC)c1ccccc1Oc1cc(Oc2ccccc2C#N)ncn1`, the call was inactive. Same read-out and setting: next, `COc1ccc(C(c2ccc(OC)cc2)C(Cl)(Cl)Cl)cc1`: “inactive”; `COP(=S)(OC)Oc1nc(Cl)c(Cl)cc1Cl`: “inactive”; `CCOC(=O)CC(SP(=S)(OC)OC)C(=O)OCC` (stereo not given): “inactive”. Still for that read-out and setting: in the case of `COP(N)(=O)SC` (stereo not given) it was “inactive”.

A word on the AC50: it is the midpoint of the concentration-response curve, whichever way the signal moves. As for `N#CC(CCc1ccc(Cl)cc1)(Cn1cncn1)c1ccccc1` (stereo not given), the AC50 was 56 µM (active). Regarding `CCCC1COC(Cn2cncn2)(c2ccc(Cl)cc2Cl)O1` (stereo not given), the result was inactive. The same measure, in the same setting: next, `CC(C)C1(C)N=C(c2nc3ccccc3cc2C(=O)O)NC1=O` (stereo not given): “inactive”. With `Cc1cc(Cl)ccc1OCC(=O)O`, the outcome was inactive. On the same count and under the same terms, in the case of `C=CCC1=C(C)[C@@H](OC(=O)[C@@H]2[C@@H](C=C(C)C)C2(C)C)CC1=O` it was “inactive”. On the same count and under the same terms, in the case of `C=CCC1=C(C)C(OC(=O)C2C(C=C(C)C)C2(C)C)CC1=O` (stereo not given) it was “inactive”; in that of `COC(=O)N(OC)c1ccccc1COc1ccn(-c2ccc(Cl)cc2)n1`, “inactive”.

In the case of `CCON=C(CC)C1=C(O)CC(c2c(C)cc(C)cc2C)CC1=O` (stereo not given), the compound was classed as inactive.

Consider `COC(=O)C(C)Oc1ccc(Oc2ccc(Cl)cc2Cl)cc1` (stereo not given), for which the result was inactive. Turning to `CON(C)C(=O)Nc1ccc(Cl)c(Cl)c1`, the compound was called inactive. Regarding `O=C(Nc1ccccc1)Nc1ccnc(Cl)c1`, the compound was called inactive. As to `CCCCNC(=O)n1c(NC(=O)OC)nc2ccccc21`, the call was inactive.

As for `CN(C)C(=S)SSC(=S)N(C)C`, the result was inactive.

As to `CCc1nn(C)c(C(=O)NCc2ccc(C(C)(C)C)cc2)c1Cl`, the AC50 is 46.1 µM (active). For the compound `CC(Oc1ccc(Cl)cc1Cl)C(=O)O` (stereo not given), the result was inactive.

Take `C=CC1(C)OC(=O)N(c2cc(Cl)cc(Cl)c2)C1=O` (stereo not given): the compound was classed as inactive. Take `CCNc1nc(Cl)nc(NCC)n1`: the compound was classed as inactive. Regarding `CC(C)(C)c1ccc(CSc2cnn(C(C)(C)C)c(=O)c2Cl)cc1`, the compound was classed as inactive.

For `Fc1ccc(Oc2ccnc3cc(Cl)cc(Cl)c23)cc1`, the compound was classed as inactive. Still for that read-out and setting: next, `COc1cnc(OC)n2nc(NS(=O)(=O)c3c(OCC(F)F)cccc3C(F)(F)F)nc12`: “inactive”; `CCCCC(CC)COC(=O)c1ccccc1C(=O)OCC(CC)CCCC` (stereo not given): “inactive”; `CCOc1cc(Oc2ccc(C(F)(F)F)cc2Cl)ccc1[N+](=O)[O-]`: “inactive”.

With `CC1COC(Cn2cncn2)(c2ccc(Oc3ccc(Cl)cc3)cc2Cl)O1` (stereo not given), the AC50 is 78.7 µM (active).

For `N#Cc1nn(-c2c(Cl)cc(C(F)(F)F)cc2Cl)c(N)c1S(=O)C(F)(F)F` (stereo not given), the compound was classed as inactive. Still for that read-out and setting: next, `O=C(O)c1nc(Cl)ccc1Cl`: “inactive”. Regarding `CNC(=S)S`, the compound was classed as inactive. For the compound `COc1nc(C)nc(NC(=O)NS(=O)(=O)c2ccccc2Cl)n1`, the compound was classed as inactive. Take `Cc1ccc(-c2c(Cl)nc(C#N)n2S(=O)(=O)N(C)C)cc1`: the AC50 is 68.9 µM (active).

For the compound `Oc1ccccc1-c1ccccc1`, the call was inactive. Same read-out and setting: next, `OC(c1ccc(Cl)cc1)(c1cncnc1)c1ccccc1Cl` (stereo not given): “inactive”.

As to `CC(C)Oc1cc(-n2nc(C(C)(C)C)oc2=O)c(Cl)cc1Cl`, the result was inactive. Consider `CCCCNC(=O)OCC#CI`, for which the result was inactive. Same read-out and setting: in the case of `O=C(O)COc1nc(Cl)c(Cl)cc1Cl` it was “inactive”. `C#CCOS(=O)OC1CCCCC1Oc1ccc(C(C)(C)C)cc1` (stereo not given): the call was inactive. With `CC1=C(C(=O)Nc2ccccc2)SCCO1`, the compound was called inactive.

Values taken from PubChem BioAssay (EPA / NIEHS).
